# An excerpt weighted towards active compounds, which were near 2.5% of everything screened.
# KLF5 inh: KLF5 expression inhibitors, primary screen, DLD-1 cells, luminescence. DLD-1 KLF5 promoter-luciferase reporter. AID 1700, 2009. 290,000 tested, 0.23% active. inhibition, % at 5 µM;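 active means inhibition above a per-plate limit of that plate's mean compound inhibition plus 3 SD, cut at about 60% in these data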;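 further: 0% = DMSO wells and 100% = LY294002 at 200 µM; higher means less KLF5 promoter-driven luciferase light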
# Jurkat NFkB inh: inhibitors of induced NF-kB luciferase reporter, primary screen, TCR NF-kB activation inhibitor project, cell-based, luminescence, uHTS | 330,000 tested, 0.53% active | inhibition, % at 4 µM | Jurkat, PMA/ionomycin-induced NF-kB luciferase reporter; in the data active means inhibition above about 50%
# TMEM16A inh: TMEM16A chloride channel inhibitors, primary screen, cell-based, HTS | 310,000 tested, 1.2% active | HEK293 TMEM16A/YFP iodide influx fluorescence, ionomycin | normalized B-score (activity score, 25-100; higher = stronger inhibition) at 10 µM | Anoctamin-1 (Mus musculus), Q8BHY3;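 active means ratio plate-corrected score three or more library SD toward inhibition, starting fluorescence score within five deviations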;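 further: score derived from kinetic fluorescence span divided by baseline fluorescence per well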
# TMEM16A act: TMEM16A chloride channel activators or potentiators, primary screen, cell-based, HTS | Anoctamin-1 (Mus musculus), Q8BHY3 | HEK293 TMEM16A/YFP-H148Q/I152L, iodide quench fluorescence; hits give low values | B-score at 10 µM | 340,000 tested, 0.3% active | AID 623877, 2012;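 active means fluorescence-ratio B-score plate-corrected deviation score at least 3 library SD below zero, with starting fluorescence score within 5 deviations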;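 further: channel opened by trigger with iodide after compound preincubation; score built on the fluorescence ratio of max minus min over baseline; more negative score means more quench and so TMEM16A activation or potentiation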
# aSyn 5UTR inh: MLPCN primary screen, SNCA 5' untranslated region; alpha-synuclein 5'UTR reporter, inhibitor activity; inhibition, % (tested at 7.5 µM); 300,000 tested, 0.82% active; AID 1813, 2009; in the data active means inhibition above about 60%;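 further: H4 neuroglioblastoma cells stably carrying SNCA 5'UTR luciferase fusion; 0% = DMSO wells and 100% = positive control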
# 697 NFkB inh: inhibitors of PMA/ionomycin-induced NF-kB reporter, 697 cells, primary screen, B-cell NF-kB inhibitor project, cell-based, luminescence, uHTS; 697 B-cell NF-kB luciferase reporter, 16 h; 330,000 tested, 0.33% active; inhibition, % at 4 µM; in the data active means inhibition above about 35%
# TMEM16A reconf: TMEM16A chloride channel inhibitors, confirmation, cell-based, re-confirmation. shares compounds with TMEM16A inh. HEK293 TMEM16A/YFP-H148Q, iodide quench fluorescence; ionomycin added to raise cell calcium. AID 652189, 2013. 2,300 tested, 39% active. inhibition, % at 10 µM;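 active means mean duplicate percent inhibition, scaled so buffer wells are 0 and the reference blocker 100, over three buffer SD above buffer mean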
# TMEM16A Ca cntr: calcium mobilization in TMEM16A/YFP HEK293 cells, confirmation, counter-screen for TMEM16A inhibitor project; shares compounds with TMEM16A inh; Fluo4 calcium mobilization; calcium response (% of ionomycin), % at 10 µM; 2,300 tested, 2% active;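 active means duplicate-averaged calcium signal over 20% of the ionomycin maximum, relative to buffer baseline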;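 further: each well's signal is peak minus trough fluorescence divided by its pre-addition baseline; 0% = buffer wells and 100% = ionomycin wells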
# Parental YFP cnt: iodide YFP quench changes in parental YFP-HEK293, counter-screen for TMEM16A inhibitor project, cell-based; ionomycin; YFP ratio F(max-min)/F0 at 10 µM; shares compounds with TMEM16A inh; 2,300 tested, under 10 active;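 active means yellow fluorescent protein signal ratio exceeding the buffer control mean by over 5 SD of those controls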;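 further: ratio is mean of duplicate wells from kinetic YFP trace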
# ClC-1 rat inh: ClC-1 chloride channel inhibition, selectivity assay for TMEM16A inhibitor project, cell-based, voltage-dependent ClC-1; AID 652236, 2013; ratio percent, % at 10 µM; CHO ClC-1-YFP, iodide influx fluorescence quench; iodide control reads 0, buffer control 100; 2,300 tested, under 10 active; shares compounds with TMEM16A inh;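 active means duplicate-mean ratio percent above the mean of iodide-only control wells, which defines zero, plus 5 of their SD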;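 further: higher percent means stronger block of ClC-1 iodide influx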
# Active calls of the source: *; i = inactive; . = not tested or not shown.
SMILES,KLF5 inh,Jurkat NFkB inh,TMEM16A inh,TMEM16A act,aSyn 5UTR inh,697 NFkB inh,TMEM16A reconf,TMEM16A Ca cntr,Parental YFP cnt,ClC-1 rat inh
Cc1ccc(NC(=O)c2ccc(CN3CCc4ccccc4C3)cc2)cc1,-55,-19,25*,i,-101,-71,i,i,-0.89,0
CC(OC(=O)CCc1nc2ccccc2c(=O)[nH]1)C(=O)c1ccc(C(C)(C)C)cc1 (configuration not stated),1,-14,100*,i,10,-16,28%*,i,-1,-24
O=C(OCn1nnc2ccccc2c1=O)c1ccc(S(=O)(=O)N2CCOCC2)cc1,-22,2,i,i,0,0,.,.,.,.
CC(C)(C)CC(C)(C)SSc1n[nH]c(=S)s1,.,.,.,i,.,.,.,.,.,.
Clc1ccc2[nH]c3c(NCCN4CCOCC4)ncnc3c2c1,-14,-12,i,i,-16,-12,.,.,.,.
CCN1CCN(c2oc(-c3ccccc3C)nc2S(=O)(=O)c2ccccc2)CC1,.,-27,.,i,.,-40,.,.,.,.
C[C@H](NC(=O)c1ccccc1Cl)C(=O)OC(C(=O)Nc1cc(C(F)(F)F)ccc1Cl)c1ccccc1 (some centres not stated),-11,-23,25*,i,6,9,i,i,-1.4,-6
O=C(Nc1ccc(Br)cc1)c1cccc(S(=O)(=O)Nc2ccccn2)c1,-16,3,i,i,-5,-13,.,.,.,.
CC(C)CC(=O)Nc1ccc(Oc2ccc3c(c2)C(=O)NC3=O)cc1,-7,10,i,i,0,15,.,.,.,.
CNC(=O)c1sc(N2N=C3/C(=C\c4ccccc4)CCCC3C2c2ccccc2)nc1C (configuration not stated),.,.,.,i,.,.,.,.,.,.
CN(C)c1nccc(N(Cc2ccccc2)Cc2ccccc2)c1C#N,-39,-23,25*,i,.,-20,i,i,-1.2,-8
O=C(OCCNc1ccc(C(F)(F)F)cc1[N+](=O)[O-])c1cc2ccccc2oc1=O,-13,-3,i,i,15,-2,.,.,.,.
Cn1c(Cc2ccccc2)nnc1SCC(=O)NC1CCCC1,3,-24,100*,i,-2,-8,i,i,-1.1,-14
CCOC(=O)N1CCC(Nc2nc3ccccc3nc2NS(=O)(=O)c2ccc(Cl)cc2)CC1,-35,-56,i,i,-88,-62,32%*,i,-0.82,-144
CC12CC3CC1C(C(=O)O2)C3C(=O)O (configuration not stated),.,.,.,i,.,.,.,.,.,.
CCCn1c(CC)nc([N+](=O)[O-])c1Sc1ccc(F)cc1,8,-1,25*,i,-26,2,i,i,-0.95,-6
Cc1ccccc1OCc1nc(-c2ccc(NC(=O)c3ccco3)cc2)no1,-125,-46,25*,i,.,-85,i,i,-1,-10
Fc1ccc(-c2nnc(CN3CCN(c4ncc(C(F)(F)F)cc4Cl)CC3)o2)cc1,-12,-10,100*,i,12,-55,i,i,-1.1,-19
COC(=O)c1scc(C)c1NC(=O)C(Cl)c1ccccc1 (configuration not stated),4,-6,i,i,-24,-13,.,.,.,.
CC1(C)COCN1S(=O)(=O)c1ccc(C(=O)Nc2nnc(-c3ccc(Cl)s3)o2)cc1,-20,5,100*,.,92*,-13,i,i,-0.86,-18
C=CCN1C(=O)c2ccc(C(=O)N3CCN(S(=O)(=O)c4cccc([N+](=O)[O-])c4)CC3)cc2C1=O,.,-7,.,i,.,21,.,.,.,.
C1=C(c2ccco2)N2CCN=C2S1,-26,-7,i,i,10,-65,.,.,.,.
O=C(Cn1ncc2c3ccccc3n(Cc3ccccc3F)c2c1=O)NCCN1CCOCC1,-18,-3,i,i,-3,7,.,.,.,.
CC1CC(C)CN(c2cc(=O)n(Cc3ccc(F)cc3)c(=O)[nH]2)C1 (configuration not stated),-21,9,100*,i,20,1,i,i,-1,-5
Cc1ccccc1NC(=O)Cc1nc(COC(=O)c2ccc(S(C)(=O)=O)c([N+](=O)[O-])c2)cs1,.,7,.,i,.,10,.,.,.,.
SMILES,KLF5 inh,Jurkat NFkB inh,TMEM16A inh,TMEM16A act,aSyn 5UTR inh,697 NFkB inh,TMEM16A reconf,TMEM16A Ca cntr,Parental YFP cnt,ClC-1 rat inh
COc1cc(C(=O)OCc2csc(CC(=O)Nc3ccccc3C)n2)ccc1OCC(C)C,.,4,.,i,.,6,.,.,.,.
CCN(CC)S(=O)(=O)c1ccc(C(=O)Nc2ccc(Cc3ccncc3)cc2)cc1,22,39,100*,i,-20,-5,28%*,i,-1.1,-21
CCOC(=O)N1CCC(N(C(=O)Nc2ccc(Cl)c(Cl)c2)C(C)CC)CC1 (configuration not stated),-37,12,25*,i,-4,1,i,i,-1.1,-11
CC(OC(=O)Cc1c[nH]c2ccccc12)C(=O)NC1CCCCC1C (configuration not stated),.,-5,.,i,.,7,.,.,.,.
CCN(CC)CC(=O)Nc1ccc(-c2nc3cc(NC(=O)CN(CC)CC)ccc3o2)cc1,-25,-55,i,i,-32,-21,.,.,.,.
CC(OC(=O)Cn1c(C(F)(F)F)nc2ccccc21)C(=O)N1CCCc2ccccc21 (configuration not stated),-18,-7,100*,i,.,3,i,i,-1.3,0
COCCCNC(=O)Cn1cnc(C(=O)Nc2ccc(C)c(C)c2)n1,.,.,.,.,.,19,.,.,.,.
O=C(Cn1cc(C(=O)C2CC2)c2ccccc21)NCC1CCCO1 (configuration not stated),7,-2,i,i,15,14,.,.,.,.
Cc1cc(Br)ccc1NC(=O)CN(C)C(=O)CN1C(=O)NC(C)(C2CC2)C1=O (configuration not stated),.,9,.,i,.,24,.,.,.,.

# Assay outcomes (PubChem)
